Assay in all cases: NCI-60 one-dose screen, 48 h (100 = growth as untreated, 0 = no growth, -100 = all killed)
What all share (conditions): 10 µM unless noted

Test [1] relates to SK-MEL-2 melanoma.
The test system of test [2] is EKVX NSCLC.
The subject of test [3] is SN12C renal.
Test [4] concerns TK-10 renal.
The test system of test [5] is ACHN renal.
Test [6] deals with CAKI-1 renal.
Test [7] relates to A498 renal.
In test [8] the test system is CCRF-CEM leukemia.
Test [9] relates to MOLT-4 leukemia.
Test [10] deals with SR leukemia.
For test [11], the system named is OVCAR-8 ovarian.
Test [12] concerns OVCAR-5 ovarian.
The test system of test [13] is OVCAR-4 ovarian.
Test [14] has as its system SK-OV-3 ovarian.
The subject of test [15] is IGROV1 ovarian.
For test [16], the system named is OVCAR-3 ovarian.
Test [17] relates to NCI/ADR-RES ovarian.
Test [18] concerns UO-31 renal.
Test [19] has as its system HS 578T breast.
Test [20] deals with RPMI-8226 leukemia.

For eight compounds, growth results are on record in PubChem BioAssay (NCI).

Where “and” joins values, the source holds several entries; their conditions need not be identical. Equal entries are not always repeated. This is part of a sample that, as a whole, favours compounds with a hit. Of some 83,000 tested, about 20% had one in any assay.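 Percent growth is the endpoint: 0 to 100 indicates growth inhibition (40 means 60% inhibition), 0 means no net growth, and negative values indicate cell death.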 Calls of active or inactive are those of the source. Rule for the calls: active = growth percent below 10; inactive = the rest.

With `CN(C)c1ccc(N=Nc2cccc3ccccc23)cc1`, the growth in test [1] is 100% (inactive); in test [2], 71.7% (inactive); in [3], 92.9% (inactive); in test [4] it was 80.9% (inactive); in test [5] it was 91.3% (inactive); in test [6], 90.2% (inactive). In addition, the growth in test [7] is 85.3% (inactive); in [8], 81.6% (inactive); in test [9] it was 84.3% (inactive); in [10], 111% (inactive); in [11], 94.8% (inactive); in [12] it was 107% (inactive). Besides, the growth is 81.4% (inactive) in test [13]; 80.1% (inactive) in test [14]; 67.2% (inactive) in [15]; 84.3% (inactive) in [16]; 102% (inactive) in test [17].

As for `CCC(CC)COC(=O)c1ccc(O)c(O)c1`, the growth is 85.6% (inactive) in test [1]; 93.7% (inactive) in test [2]; 45.8% (inactive) in [3]; 26.3% (inactive) in [18]; 72.5% (inactive) in test [5]; 40.6% (inactive) in test [6]. Also, the growth was 15.2% (inactive) in test [8]; 18.6% (inactive) in test [10]; 77.2% (inactive) in test [13]; 67% (inactive) in test [14]; 37.5% (inactive) in [15]; 78.1% (inactive) in test [16]. Moreover, the growth in [19] is 86.8% (inactive); in test [17] it was 57.8% (inactive).

`NC(=S)N/N=C\c1nccc2c(C(F)(F)C(F)(F)C(F)(F)F)cccc12`: the growth in [1] was 7.18% (active); in test [2], 11.8% (inactive); in [3], 15.6% (inactive); in test [4], 11.9% (inactive); in test [5], -0.888% (active); in test [6] it was -5.07% (active). In addition, the growth was -8.14% (active) in [8]; -30.9% (active) in test [9]; -29.4% (active) in [10]; -11% (active) in test [20]; -0.116% (active) in [11]; -21.8% (active) in test [14]. Moreover, the growth in test [15] is 5.98% (active); in test [16], 4.2% (active); in test [19] it was 50.7% (inactive); in test [17] it was -11.6% (active).

Turning to `CC(=O)Nc1cccc2cc(O)ccc12`, the growth in [1] was 125% (inactive) and 101% (inactive); in [2], 101% (inactive) and 120% (inactive) and 99.3% (inactive); in test [3], 107% (inactive) and 94.4% (inactive) and 97.2% (inactive); in test [4] it was 123% (inactive) and 99.7% (inactive) and 97.9% (inactive); in [5] it was 104% (inactive) and 109% (inactive) and 100% (inactive); in [6], 129% (inactive) and 93.5% (inactive). In addition, the growth was 99.2% (inactive) and 108% (inactive) and 109% (inactive) in test [7]; 98.1% (inactive) and 101% (inactive) and 104% (inactive) in [8]; 111% (inactive) and 108% (inactive) and 98.5% (inactive) in test [9]; 108% (inactive) and 107% (inactive) and 99.6% (inactive) in test [10]; 106% (inactive) and 100% (inactive) and 94.3% (inactive) in test [11]; 94.7% (inactive) and 93.2% (inactive) and 113% (inactive) in [12]. Besides, the growth in test [13] was 119% (inactive) and 109% (inactive) and 98.8% (inactive); in [14], 111% (inactive) and 115% (inactive) and 99.8% (inactive); in test [15], 97.2% (inactive) and 123% (inactive); in [16], 111% (inactive) and 105% (inactive) and 108% (inactive); in test [19] it was 132% (inactive) and 101% (inactive) and 98.5% (inactive); in test [17] it was 104% (inactive) and 113% (inactive) and 110% (inactive).

With `COC(=O)[C@@]12OC[C@]34[C@H]([C@@H](O)[C@@H]1O)[C@@]1(C)[C@H](O)C(=O)C=C(C)[C@@H]1C[C@H]3OC(=O)C(OC(C)=O)[C@@H]24` (stereo partly specified), the growth was -49.5% (active) in test [1]; -43.6% (active) in test [2]; -17.5% (active) in test [3]; -35.1% (active) in test [18]; -39.2% (active) in test [5]; -35.9% (active) in [6]. The growth in [7] was -49.4% (active); in [9] it was -41.6% (active); in test [10] it was -43% (active); in [20], -69.8% (active); in test [12] it was -11.5% (active); in [13] it was 3.68% (active). Also, the growth in [14] is -9.46% (active); in [15], -58% (active); in test [16] it was -48.4% (active); in test [19], -33% (active); in test [17], 16% (inactive).

In the case of `O=C(Oc1cccc2cccnc12)c1ccccc1`, the growth in test [1] was 110% (inactive) and 96.7% (inactive); in [3], 86% (inactive) and 104% (inactive); in [18], 78.6% (inactive) and 82% (inactive); in [4], 106% (inactive) and 107% (inactive); in test [5], 96.5% (inactive) and 104% (inactive); in test [6], 89.7% (inactive). The growth in test [7] is 117% (inactive); in test [8], 23.7% (inactive) and 102% (inactive); in [9], 80% (inactive); in test [10], 43.7% (inactive); in test [11] it was 84.9% (inactive) and 98.6% (inactive); in test [13], 84.6% (inactive) and 116% (inactive). The growth in [14] was 106% (inactive); in test [15], 113% (inactive); in test [16] it was 7.19% (active) and 115% (inactive); in test [19] it was 74.9% (inactive) and 123% (inactive); in test [17], 87% (inactive) and 106% (inactive).

As for `N#CSCc1ccc(CSC#N)c(Cl)c1`, the growth in test [1] was 86.2% (inactive); in [2] it was 90.9% (inactive); in test [3], 50.5% (inactive); in test [18], 36.7% (inactive); in [5] it was 56.5% (inactive); in [6] it was 41.7% (inactive). The growth is 91.9% (inactive) in test [7]; 19.3% (inactive) in [8]; 6.77% (active) in test [10]; 96.7% (inactive) in [12]; 85.2% (inactive) in test [13]; 115% (inactive) in test [14]. For the same compound, the growth in [15] is 91.2% (inactive); in test [16] it was 77.9% (inactive); in [17], 77.9% (inactive).

In the case of `C[N+](C)=c1ccc2nc3c(cc(NCCCNc4cc5oc6cc(=[N+](C)C)ccc-6nc5c5ccccc45)c4ccccc43)oc-2c1`, the growth was 90.4% (inactive) in [1]; 45.6% (inactive) in [2]; -25.5% (active) in test [3]; 45.1% (inactive) in test [18]; 25.3% (inactive) in [5]; 53.8% (inactive) in test [6]. Also, the growth in test [7] is 109% (inactive); in test [8] it was 11.3% (inactive); in [10] it was 6.05% (active); in test [11] it was -5.6% (active); in [12], 68.5% (inactive); in test [13], -100% (active). The growth in test [14] is 90.1% (inactive); in [15], 19.1% (inactive); in test [16] it was -54.5% (active); in test [19] it was 87.4% (inactive); in test [17], 6.53% (active).
